Compound activity from PubChem BioAssay.
Only some compounds are listed: those with a hit (about 12% of all), similar ones and a draw of the others.
BAZ2B inh – inhibitors of human BAZ2B bromodomain; 4.4% of 360,000 active; AlphaScreen BAZ2B-H3K14Ac peptide displacement; Potency, µM (doses to about 114 µM), for inactives: at the highest dose activity change, negative = inhibition, usual class: inhibitors; Q9UIF8; note: % is set by controls: 0 for no effect and ±100 for the full control effect; nearly all actives have a fitted effect of over 60% in size
Target sequence (Q9UIF8 whole entry, looked up): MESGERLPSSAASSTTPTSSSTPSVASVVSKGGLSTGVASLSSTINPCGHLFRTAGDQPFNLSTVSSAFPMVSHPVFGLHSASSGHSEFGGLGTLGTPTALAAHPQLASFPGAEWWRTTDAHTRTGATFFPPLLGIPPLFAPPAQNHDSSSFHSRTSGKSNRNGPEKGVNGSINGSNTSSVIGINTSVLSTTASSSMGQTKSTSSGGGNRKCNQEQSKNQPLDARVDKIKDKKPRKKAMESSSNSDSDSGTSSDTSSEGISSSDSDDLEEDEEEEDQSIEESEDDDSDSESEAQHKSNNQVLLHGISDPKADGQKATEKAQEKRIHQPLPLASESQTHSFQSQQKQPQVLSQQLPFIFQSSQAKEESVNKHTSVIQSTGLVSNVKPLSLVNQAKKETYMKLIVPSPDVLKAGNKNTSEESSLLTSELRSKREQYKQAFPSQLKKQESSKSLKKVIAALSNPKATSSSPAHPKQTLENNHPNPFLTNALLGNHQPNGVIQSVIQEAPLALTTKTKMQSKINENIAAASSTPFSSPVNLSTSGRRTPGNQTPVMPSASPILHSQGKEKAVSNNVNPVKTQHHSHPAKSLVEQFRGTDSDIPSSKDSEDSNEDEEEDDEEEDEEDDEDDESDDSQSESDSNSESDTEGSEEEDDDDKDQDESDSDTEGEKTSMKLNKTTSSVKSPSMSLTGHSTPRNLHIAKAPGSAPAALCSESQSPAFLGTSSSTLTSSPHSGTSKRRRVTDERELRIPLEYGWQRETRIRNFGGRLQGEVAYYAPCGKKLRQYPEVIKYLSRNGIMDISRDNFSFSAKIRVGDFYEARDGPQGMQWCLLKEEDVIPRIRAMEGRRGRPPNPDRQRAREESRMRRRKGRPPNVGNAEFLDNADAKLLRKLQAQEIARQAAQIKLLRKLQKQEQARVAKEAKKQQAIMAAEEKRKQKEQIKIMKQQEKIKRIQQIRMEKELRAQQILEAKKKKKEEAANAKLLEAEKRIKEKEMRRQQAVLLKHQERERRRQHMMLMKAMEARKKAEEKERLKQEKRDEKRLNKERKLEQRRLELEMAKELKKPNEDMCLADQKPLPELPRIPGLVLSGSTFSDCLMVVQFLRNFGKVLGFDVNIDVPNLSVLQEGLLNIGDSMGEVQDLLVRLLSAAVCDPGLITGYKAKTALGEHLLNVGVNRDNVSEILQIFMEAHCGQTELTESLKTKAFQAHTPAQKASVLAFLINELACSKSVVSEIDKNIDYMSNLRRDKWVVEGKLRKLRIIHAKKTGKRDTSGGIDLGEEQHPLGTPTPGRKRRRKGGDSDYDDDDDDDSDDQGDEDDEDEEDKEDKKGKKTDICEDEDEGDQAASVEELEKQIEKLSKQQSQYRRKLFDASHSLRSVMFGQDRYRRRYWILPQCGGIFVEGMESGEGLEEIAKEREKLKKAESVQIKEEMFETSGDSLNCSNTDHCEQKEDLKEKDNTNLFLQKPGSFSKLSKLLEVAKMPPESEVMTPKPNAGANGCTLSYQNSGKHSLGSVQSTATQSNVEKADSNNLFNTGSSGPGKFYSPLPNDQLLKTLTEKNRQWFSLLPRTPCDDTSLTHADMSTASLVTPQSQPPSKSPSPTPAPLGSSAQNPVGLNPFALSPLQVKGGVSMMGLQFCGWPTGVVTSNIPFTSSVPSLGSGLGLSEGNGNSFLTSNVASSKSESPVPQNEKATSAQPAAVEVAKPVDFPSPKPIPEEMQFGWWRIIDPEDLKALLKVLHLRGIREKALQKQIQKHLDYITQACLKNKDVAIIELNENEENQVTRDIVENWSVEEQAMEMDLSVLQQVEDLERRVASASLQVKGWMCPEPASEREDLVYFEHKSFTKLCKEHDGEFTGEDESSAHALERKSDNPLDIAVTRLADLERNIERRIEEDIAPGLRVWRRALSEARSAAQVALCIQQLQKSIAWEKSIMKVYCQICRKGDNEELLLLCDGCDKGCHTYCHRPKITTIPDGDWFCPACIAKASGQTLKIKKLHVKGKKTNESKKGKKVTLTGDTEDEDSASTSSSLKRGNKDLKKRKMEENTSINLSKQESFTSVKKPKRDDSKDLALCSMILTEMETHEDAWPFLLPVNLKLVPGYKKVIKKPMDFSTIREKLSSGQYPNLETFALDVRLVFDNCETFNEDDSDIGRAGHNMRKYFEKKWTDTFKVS
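AlphaScreen luminescence quantifies BAZ2B engagement of H3K14Ac peptide; the protein and biotinylated peptide are both at 50 nM final, buffer PBS pH 7.4 with 0.01% Tween-20, all steps at room temperature.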
G9a block – G9a (human) methyltransferase inhibition. Q96KQ7. G9a H3K9 monomethylation, AlphaScreen, 2 h. Potency, µM (highest dose often 102 µM), inactives show at the highest dose activity, negative = inhibition, usual class: inhibitors. 8.8% of 350,000 active; note: % is set by controls: 0 for no effect and ±100 for the full control effect; nearly all actives have a fitted effect of over 75% in size
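Enzyme 20 nM + cpd, 15 min RT; add b-H3K9 pep 500 nM / SAM 20 uM; 2 h RT; anti-H3K9me1 Ab 0.5 ug/mL + SA donor / anti-rabbit acceptor beads 20 ug/mL each, 10 min; AlphaScreen read.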
JMJD2A Tudor – blocks the human JMJD2A Tudor domain; O75164; 4.4% of 390,000 active; Potency, µM (titrated, usually from 114 µM), inactives show at the highest dose activity change, negative = inhibition, actives largely listed as inhibitors; AlphaScreen JMJD2A-Tudor / H3K4me3 peptide binding; AID 504339; note: % is set by controls: 0 for no effect and ±100 for the full control effect; nearly all actives have a fitted effect of over 50% in size
PLK1 PBD block – inhibitors of human PLK1 polo-box domain binding | Potency, µM, for inactives: max response, negative = inhibition, actives largely listed as inhibitors | Plk1 PBD binding of FITC phosphopeptide, fluorescence polarization | 2.8% of 360,000 active | P53350; note: series mostly up to about 57 µM; % is set by controls: 0 for no effect and ±100 for the full control effect; nearly all actives have a fitted effect of over 65% in size
Sfp inh – inhibitors of Bacillus subtilis Sfp phosphopantetheinyl transferase; Q9F4F7; 3.5% of 310,000 active; Potency, µM, without a hit: largest response in the series, negative = inhibition, usual class: inhibitors; Biochemical Sfp PPTase activity, qHTS;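 note: the enzyme is Sfp with the accession as filed and its product quenches rhodamine fluorescence; 0% = enzyme reaction without inhibitor and -100% = no enzyme wells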
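Sfp 15 nM + cpd, 15 min RT; start w/ rhodamine-CoA 5 uM, BHQ-2-YbbR 12.5 uM (final); 50 mM Hepes pH 7.6, 10 mM MgCl2, 0.01% NP-40, 0.01% BSA; read 525/598 nm at 0 and 30 min.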
HP1b chromo inh – HP1-beta chromodomain-methylated histone interaction inhibition | P83916 | AlphaScreen HP1-beta / biotin-H3K9me3 peptide binding | Potency, µM (series often up to 114 µM), for the others: top-dose activity change, negative = inhibition, usual class: inhibitors | 0.56% of 390,000 active | AID 540317; note: nearly all actives have a fitted effect of over 70% in size
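Compound inhibition of the preformed complex between 50 nM HP1-beta and 50 nM biotinylated H3K9me3 peptide was read by AlphaScreen. Buffer was PBS pH 7.4 with 0.01% Tween-20. Incubations ran 30 min at room temperature, with 10 ug/mL donor/acceptor beads.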
Numbers without * were called inactive; u = inconclusive; x = no result shown; [ ] = another dose, or the depositor's remark. Calls come from the whole dose curve; as a rule, active = well fitted curve in the direction sought with a large enough effect; inconclusive = small, poorly fitted or top-dose-only effect, or another doubt; inactive = no such curve, though single readings can be large; an effect the other way counts as inactive or inconclusive. Potency is the fitted concentration of half-maximal effect.

SMILES | BAZ2B inh | G9a block | JMJD2A Tudor | PLK1 PBD block | Sfp inh | HP1b chromo inh
CCC(=O)N1Cc2cc(C(=O)NCC(F)(F)F)nc(-c3cccc(-c4cncnc4)c3)c2[C@H]1CCO | x | x | x | -11.7% | x | x
O=C(O)C1Nc2c(C(F)(F)F)ccc(Cl)c2C2C=CCC12 (stereo not given) | u | 10µM* | -26.1% | 26.7µM* | u | -4.0%
C=CCn1c(-c2csc(-c3ccc(OC)c(OC)c3)n2)n[nH]c1=S | -8.1% | 2.24µM* | 7.94µM* | -15.0% | 16.4% | 24.5%
Cc1ccc(-n2ncc(C(=O)N3CCN(C4CCCCC4)CC3)c2C2CCN(C(=O)OC(C)(C)C)CC2)cc1 | 6.5%[57.1 µM] | -15.5%[59 µM] | -12.3% | x | x | 15.1%
Cc1nn(-c2ccccc2)c(C)c1NC(=O)COC(=O)CCOc1ccccc1 | -25.7% | -9.3%[0.501 µM] | -8.2% | -0.2% | x | 23.3%
O=C1Nc2ccccc2/C1=N/N=C/c1cccc(O)c1 | -14.6% | x | u | 2.6% | -7.4% | -29.2%
Cc1cccc(NNC(=S)Nc2c(C)cccc2C)c1 | 14.1µM* | 44.7µM* | 14.1µM* | -26.4% | 9.2% | -5.6%[57 µM]
CC(=O)Nc1ccc(S(=O)(=O)N2CCC(N3CCCC3)CC2)cc1 | u | 50.1µM* | 3.55µM* | 0.4% | -4.3% | u
O=C(CSCc1ccccc1Br)NNC(=S)NCc1ccco1 | -31.2% | 39.8µM* | u | u | 20.5% | -2.2%
COc1ccc(N2CCN(C(=O)c3ccc(NS(=O)(=O)c4cccc(F)c4)cc3)CC2)cc1 | u | u | u | -7.7% | 3.4% | -10.9%
Cc1ccc(CN2CCC(N3CC(C)OC(C)C3)CC2)cc1 (stereo not given) | 56.2µM* | 12.6µM* | 22.4µM* | 0.6% | -23.5% | u
O=C(O)c1ccc2c(=O)[nH]c(CN3CCOCC3)nc2c1 | u | u | 35.5µM* | -4.1% | -20.8% | 14.2%
COCc1cc(C)n(CC(=O)N/N=C/c2ccc(-c3ccc(Cl)c(C(=O)O)c3)o2)c(=O)c1C#N | u | -40.4%[59 µM] | u | -29.0% | u | 13.1%
CC(NC(=O)CN1C(=O)NC2(CCCC2)C1=O)c1ccc(Cl)cc1Cl (stereo not given) | x | x | -6.8% | -1.7% | x | 25.4%
CCc1ccc(CNC(=O)c2sc3nc[nH]c(=O)c3c2C)cc1 | 4.2% | 7.0%[59 µM] | -16.8% | x | x | 25.5%[57 µM]
CCOC(=O)C1=C(O)/C(=C/c2cc(OC)c(OC)c(OC)c2)N=C1C | -10.0% | 9.2%[0.0925 µM] | -12.0% | -9.9% | 89.1µM* | 26.8%
O=c1c2cn[nH]c2[nH]c(=S)n1-c1ccccc1F | u | 8.91µM* | u | -18.2% | -12.4% | -14.3%
O=C(Nc1nnc(-c2ccc(F)cc2)o1)c1cccc([N+](=O)[O-])c1 | u | -37.0% | 0.0% | -19.6% | 13.8% | 14.8%[57 µM]
COc1ccc2c(c1)c(=O)oc1cc3oc(C)c(C)c3cc12 | 56.2µM* | u | x | x | 5.3% | x
Nc1c(N(Cc2ccco2)C(=O)c2ccccc2F)c(=O)[nH]c(=O)n1Cc1ccccc1 | 2.4% | -9.2% | -13.7% | -5.2% | x | 13.2%
COc1cccc(NC(=O)C(=O)N/N=C(\C)CC(=O)Nc2ccc(NC(C)=O)cc2)c1 | -15.5% | 70.8µM* | -6.2% | -6.0% | 10.4% | 37.5%
CCOn1c(=O)c(=O)n(OC)c2ccccc21 | -4.0% | 11.3% | -1.7% | 1.7% | 18.8% | 19.9%
COc1ccc([N+](=O)[O-])cc1NC(=O)CSCc1cc(C)cc(C)c1 | -32.8% | -13.8% | u | 29.9µM* | 5.4% | -23.9%
CCOc1ccc(NC(=S)NNC(=O)c2cc(Br)ccc2Cl)cc1 | -18.7% | 44.7µM* | -29.4% | -19.8% | -11.1% | -15.6%
O=C1OCc2ccc(NC(=O)c3ccccc3C(=O)O)cc21 | -18.0% | u | -11.2% | -11.0% | 4.8% | 10.4%
SMILES | BAZ2B inh | G9a block | JMJD2A Tudor | PLK1 PBD block | Sfp inh | HP1b chromo inh
O=C(O)c1cc(N2N=C(C(F)(F)F)/C(=C/C=C/c3ccco3)C2=O)ccc1Cl | 12.6µM* | 2.51µM* | 1µM* | 0.532µM* | 22.4µM* | 1.58µM*
CCOC(=O)C(Sc1nnc(-c2ccncc2)o1)C(C)=O (stereo not given) | 3.1% | 7.94µM* | u | -10.2% | -1.2% | 9.9%
COc1ccc(S(=O)(=O)N(CC(=O)Nc2ccccc2Cl)Cc2ccccc2)cc1 | 15.3% | 5.3%[59 µM] | -5.4% | x | x | 55.5%
Cc1ccc(NC(=O)CCc2c(C)nc3cc(-c4ccccc4)nn3c2C)cc1F | -4.3% | 6.3%[59 µM] | -14.1% | x | x | 11.7%
CCn1c(CCNC(=O)c2ccc(Cl)cc2Cl)n[nH]c1=S | 9.1% | 39.8µM* | 7.08µM* | -8.8% | 3.9% | 41.4%
Cc1ccc(NC(=O)c2cc3ccccn3n2)cc1F | 6.6% | 4.9%[59 µM] | -3.2% | x | x | 36.9%
COc1ccc(CCNC(=O)c2cc3cccc(OC)c3oc2=O)cc1OC | -3.5% | 1.8% | -18.0% | -3.2% | 7.7% | 17.6%
COC(=O)c1ccc(OC)c(CN2C(=O)N(c3ccc(C(C)=O)cc3)S(=O)(=O)c3ccccc32)c1 | 0.1% | -3.4%[59 µM] | -19.3% | x | x | 26.8%
CCOc1cc(C(=O)Nc2ccc(C(=O)NCCN(CC)CC)cc2)ccc1OCC(=O)N1CCOCC1 | 7.6% | 50.1µM* | 8.2% | -4.9% | x | 39.8%
CCC(Sc1nnc(-c2ccc(OC)c(OC)c2)c(-c2ccc(OC)c(OC)c2)n1)C(=O)NC1CCCC1 (stereo not given) | u | -30.9%[59 µM] | -10.7% | x | x | 26.6%
CCn1c(C)c(C(C)=O)c(N2CCCCC2)nc1=S | 14.0% | 44.7µM* | -16.0% | -18.0% | 7.8% | 30.3%
COc1cc(C(=O)N(Cc2ccccn2)CC2CCCO2)cc(OC)c1OC (stereo not given) | 56.2µM* | -38.9%[12.7 µM] | 17.8µM* | -6.8% | 0.6% | -17.4%
CCC(CO)Oc1cc(NCc2cccc(F)c2)c2ncn(C(C)C)c2c1 (stereo not given) | x | x | u | -11.2% | x | -22.3%
O=C(COC(=O)CCc1nc2ccccc2s1)Nc1ccc(S(=O)(=O)N2CCOCC2)cc1 | -2.8% | 56.2µM* | -16.1% | -4.0% | 9.4% | 17.1%
O=C(/C=C/c1cccs1)N1CCCC1 | 4.3% | 5.7% | -16.1% | -1.5% | 13.3% | -7.0%
CCc1cc2c(cc3c(=O)n(CC(=O)N4CCCCC4)ncn32)s1 | 27.2% | 21.8%[59 µM] | -2.2% | x | x | 58.5%
COc1ccc(N2CCN(c3oc(COc4ccc(Cl)cc4)nc3C#N)CC2)cc1 | 3.55µM* | u | u | 0.0% | 1.1% | u
NCCC(=O)O | x | 34.6%[59 µM] | x | x | -4.0% | x
Cc1cc(NC(=O)c2cc([N+](=O)[O-])cc([N+](=O)[O-])c2)no1 | -16.4% | -27.9% | -8.1% | 5.8% | 7.4% | 73.0%
COC(=O)C1(Cc2ccc(O)cc2)OC(=O)C(O)=C1c1ccc(O)cc1 (stereo not given) | 79.4µM* | u | 56.2µM* | -18.0% | -26.5% | -25.9%
